# In PubChem BioAssay AID686977 (Southern Research Specialized Biocontainment Screening …, 2013):
# The campaign covered roughly 9,400 compounds. Fewer than 10 were called active. Inconclusive results (about 5%) are left out. A selection follows. Results with a measured potency or affinity are listed apart. Values without a mark were called inactive. The rule behind the calls is not given here.
# Test: Vibrio cholerae quorum sensing activators, luminescence (AID 686977)
# Details: V. cholerae quorum sensing reporter, 6 h, active compounds read high; dose 50, dose unit µM unless noted
row,SMILES,luminescence
1,CC(=O)CC(c1ccccc1)S(=O)(=O)c1ccc(C)cc1 (configuration not stated),40
2,CCN(CC)c1ncnc2sc(C(=O)N3CCN(c4ccc(OC)cc4)CC3)c(C)c12,160
3,c1cc2c3c(cccc3c1)NC1(CCCCC1)N2,40
4,O=C(Nc1ccc(Cc2ccncc2)cc1)c1ccc(Cl)c([N+](=O)[O-])c1,0
5,COc1cccc(S(=O)(=O)NCc2ccc(C(=O)NCC3CCCO3)cc2)c1 (configuration not stated),40
6,O=C(Nc1ccc2c(c1)OCCO2)c1ccc(CN2CCOCC2)cc1,0
7,COCCOC(=O)C1=C(C)NC2=C(C(=O)CC(c3cccs3)C2)C1c1ccsc1 (configuration not stated),40
8,CCN1CCN(c2nc3c(c(=O)[nH]c(=O)n3C)n2CCSc2nc3ccccc3s2)CC1,0
9,CCc1ccc(C2CC(c3ccc(F)cc3)Nc3nc(N)nn32)cc1 (configuration not stated),40
10,COc1ccccc1C(=O)N1CCNC(=O)C1CC(=O)Nc1cccc(C)c1 (configuration not stated),0
11,O=C(O)c1[nH]c2ccccc2c1CC(=O)N1CCOCC1,0
12,Cc1cc(C(=O)Nc2c(C)nn(Cc3ccc(F)cc3)c2C)on1,0
13,COC(=O)c1ccc(NC(=O)CN(Cc2ccc(Cl)cc2)S(C)(=O)=O)cc1,0
14,CC(C)SCCCOc1ccc(C(C)(C)C)cc1,0
15,CCOC(=O)C1CCCN(c2c(NCCCN(C)c3ccccc3)c(=O)c2=O)C1 (configuration not stated),0
16,COC(=O)c1ccc(NC(=O)CSc2nnc(COc3ccc4c(c3)CCCC4)o2)cc1,40
17,CCC(=O)NCCCOc1ccccc1,0
18,O=C(Nc1ccc2c(c1)CCC2)c1cc(S(=O)(=O)N2CCN(c3ccccc3)CC2)ccc1Cl,0
19,CCOC(=O)c1sc2nc(C)cc(C)c2c1NC(=O)c1ccco1,0
20,CCOC(=O)N1CCC(NC(=O)C(Cc2ccccc2)NC(=O)C2CCCCC2)CC1 (configuration not stated),0
21,CCOc1cc(N2CCOCC2)c(OCC)cc1NC(=O)CN1CCc2ccccc2C1,0
22,CCn1ncc(C2=NOC(C(=O)NCc3ccc(OC)cc3)C2)c1C (configuration not stated),0
23,COc1ccc(-n2c(Cn3c(=O)sc4ccccc43)nnc2SCC(=O)N2CCCCC2)cc1,0
24,COc1ccc(NC(=O)c2c(NC(=O)CNCc3ccco3)sc3c2CCC3)c(OC)c1,40

row,SMILES,luminescence
1,COC(=O)c1nc2cc(C)ccn2c1F,40
2,Cc1ccc(NS(=O)(=O)c2cc(C(N)=O)ccc2C)cc1,0
3,Cc1ccc([N+](=O)[O-])cc1N=Cc1ccc(Br)s1,40
4,CC(=O)N(c1ccc(Br)cc1)C1C=CS(=O)(=O)C1 (configuration not stated),0
5,Cc1cc2ccccc2n1CCNC(=O)c1cccs1,0
6,Cc1cc(C)nc(NC(=O)c2cnc3sccn3c2=O)n1,0
7,CCn1c(=O)cc(OCC(=O)NCCC(C)C)c2ccccc21,40
8,C=CCNC(=O)CN(c1cccc(Br)c1)S(C)(=O)=O,0
9,CCOC(=O)c1c(-c2ccccc2)csc1NC(=O)c1ccc(S(=O)(=O)N2CC(C)OC(C)C2)cc1 (configuration not stated),40
10,COc1cc(C(=O)N(Cc2cccc(Cl)c2)C2CCS(=O)(=O)C2)cc(OC)c1OC (configuration not stated),40
11,Cc1ccc2oc(=O)c3cnn(CC(=O)NC4CCN(Cc5ccccc5)CC4)c3c2c1,0
12,CC(C)C(=O)Nc1nc2cc3c(cc2s1)OCO3,0
13,COC(=O)c1[nH]c2cc(OC)ccc2c1NC(=O)CCN1CCN(c2ccccc2)CC1,40
14,O=C(Nc1cccc(F)c1)c1cccnc1N1CCOCC1,80
15,COc1ccccc1N1CCN(C(=O)Oc2ccccc2)CC1,0
16,COc1cc(S(=O)(=O)N2CCC(N3CCCCC3)CC2)ccc1-n1cnnn1,0
17,CC(Oc1ccc(-c2ccccc2)c(F)c1)c1ccn(S(=O)(=O)c2ccc(F)cc2)n1 (configuration not stated),120
18,COc1ccccc1NC(=O)C1=C(C)NC(=O)NC1c1ccc(C)cc1 (configuration not stated),80
19,O=C(O)CCCSCC(=O)Nc1ccccc1,0
20,O=C(C[n+]1ccc(C(=O)N/N=C/c2ccc(OCc3ccccc3)cc2)cc1)c1ccccc1,0
21,CCOC(=O)C1=C(C)Nc2nnnn2C1c1ccc(OC)c(Br)c1 (configuration not stated),0
22,Cc1c(Cl)cccc1NC(=O)CN1C(=O)CSc2ncccc21,0
23,O=c1cc(NC2CCCCC2)c2ccccc2o1,0
24,CCOc1ccc(CNC(=O)C(CC)n2nc(C)n3c(cc4occc43)c2=O)cc1OC (configuration not stated),0

row,SMILES,luminescence
1,CNc1ccccc1-c1nc2ccccc2n(C)c1=O,0
2,O=C(Nc1ccc(Cl)cn1)C1CCCN1S(=O)(=O)c1ccc(Cl)cc1 (configuration not stated),0
3,CCC(Oc1ccccc1)C(=O)Nc1ccccc1OC (configuration not stated),0
4,CCOCCn1c(SCCc2ccccc2)nc2c1c(=O)[nH]c(=O)n2C,0
5,Cc1nn(C2CCS(=O)(=O)C2)c(Cl)c1/C=C/C(=O)OCC(=O)Nc1ccccc1OC(F)F (configuration not stated),0
6,COc1ccc(S(=O)(=O)Cc2ccc(C(=O)NCc3ccccn3)o2)cc1,0
7,CCOC(=O)N1CCN(C(=O)CSc2nc3c([nH]c4ccccc43)c(=O)n2C)CC1,40
8,C#CCN1C(=O)C2C(C(=O)NC)C3C=CC2(O3)C1C(=O)NCc1ccc(OC)cc1 (configuration not stated),40
9,CCCNC(=O)C(NS(=O)(=O)c1ccc2c(c1)c(=O)n(C)c(=O)n2C)c1ccccc1 (configuration not stated),40
10,CN[C@H]1[C@@H](O)[C@H](O[C@H]2[C@@H](O)[C@@H](OC3OC(CN)=CCC3N)[C@H](N)C[C@@H]2N)OC[C@@]1(C)O (some centres not stated),"40 [dose 10, dose unit µg/mL]"
11,CCc1ccc(CCC(=O)Nc2ccc(C)c(C)c2)o1,0
12,CCc1cccc(OCCOCCN2CCCC2)c1,40
13,CCOC(=O)c1ccccc1NC(=O)c1cc(S(=O)(=O)N2CCOCC2)ccc1F,0
14,Cc1ccc(S(=O)(=O)CCc2nnc(NC(=O)C3CCCO3)s2)cc1 (configuration not stated),0
15,COC(=O)c1cc(-c2ccc(Br)cc2)n[nH]1,0
16,CN(C)S(=O)(=O)c1ccc(S(=O)(=O)N2CCN(CCC#N)CC2)cc1,40
17,COc1cc(C2Nc3ccc4ncccc4c3C3=C2C(=O)CC(C)(C)C3)cc(OC)c1O (configuration not stated),0
18,CN(CC(=O)N1CCc2ccccc2C1)S(=O)(=O)c1ccc2c(c1)c(=O)n(C)c(=O)n2C,40
19,CCOc1ccc(CCNC(=O)Cn2c(=O)oc3ccccc32)cc1OCC,0
20,COC(=O)c1cc(=O)n(CCc2ccc(OC)c(OC)c2)c(=Nc2ccc(F)c(Cl)c2)s1,40
21,CCc1nnc(NC(=O)CSc2nnc(-c3ccco3)n2C)s1,0
22,CN/C(=C/[N+](=O)[O-])NCCSCc1csc(CN(C)C)n1,"0 [dose 10, dose unit µg/mL]"
23,CCCCCCN1CC(O)=C(c2ccccc2)C1=N,0
24,CC1CCN(C(=O)CSc2nc3c(cnn3-c3ccc(Cl)cc3)c(=O)[nH]2)CC1,0
